A number with no mark means an inactive call. A call without a number means that no potency is given here. For part of these data: Potency and affinity values are given separately. Active and inactive are the calls of the source. Unless noted, no rule for the calls is given here.
How the values were obtained:
[1] = antimalarial activity against Dd2 strain (AID 2302;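 active = growth inhibition above 50% at the single 2 µM test dose, taken to imply half-maximal potency below 2 µM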); settings: P. falciparum Dd2 in RBCs, LDH growth readout, 72 h; at 2 µM; hits give high values
[2] = HepG2 cytotoxicity, primary screen, cytotoxicity control for P. falciparum antimalarial project, cell-based, ATP luminescence (AID 2303;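 active = inhibition above 50%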); settings: HepG2 viability, 24-48 h, at 10 µM, hits give high values
[3] = biological target: L-lactate dehydrogenase (Plasmodium falciparum (isolate CDC / Honduras)) (UniProt Q27743); test: PfLDH activity inhibition – cell lysate, 3D7 strain, counter-screen for P. falciparum growth inhibition project (AID 2304); settings: P. falciparum 3D7 crude extract, LDH APAD/NBT absorbance; at 2 µM; hits give high values
[4] = inhibition of 3D7 malaria parasite growth – strain 3D7 (AID 2306); settings: P. falciparum 3D7 erythrocytic growth, LDH absorbance, 72 h; at 2 µM; hits give high values
[5] = biological target: Calcium-dependent protein kinase 1 (Plasmodium falciparum (isolate 3D7)) (UniProt P62344); test: PfCDPK1 kinase inhibitors, biochemical, TCAMS library (AID 1159585; cut-off not given, nearly all actives have IC50 up to about 0.98 µM;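 also: inhibitors leave more ATP so luminescence rises with inhibition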); settings: recombinant PfCDPK1, Kinase-Glo ATP depletion luminescence
[6] = biological target: Plasmodium falciparum protein kinase 6 (PK6, PF3D7_1337100) (UniProt Q8IDW1); test: PfPK6 kinase inhibitors, biochemical, TCAMS library (AID 1159586); settings: recombinant PfPK6, Kinase-Glo ATP depletion luminescence
[7] = biological target: Protein kinase 7 (PK7), Plasmodium falciparum 3D7 (PF3D7_0213400) (UniProt Q7YTF7); test: inhibition of Plasmodium PK7 catalytic activity – biochemical, TCAMS antimalarial set, Kinase-Glo luminescence (AID 1159587); settings: recombinant PfPK7, Kinase-Glo ATP depletion luminescence
[8] = biological target: Calcium-dependent protein kinase 4 (Plasmodium falciparum (isolate 3D7)) (UniProt Q8IBS5); test: PfCDPK4 kinase inhibitors, biochemical, TCAMS library (AID 1159588; cut-off not given, nearly all actives have IC50 up to about 0.91 µM); settings: recombinant PfCDPK4, Kinase-Glo ATP depletion luminescence
Sequence of Calcium-dependent protein kinase 4 (Plasmodium falciparum (isolate 3D7)) (Q8IBS5 whole entry, looked up): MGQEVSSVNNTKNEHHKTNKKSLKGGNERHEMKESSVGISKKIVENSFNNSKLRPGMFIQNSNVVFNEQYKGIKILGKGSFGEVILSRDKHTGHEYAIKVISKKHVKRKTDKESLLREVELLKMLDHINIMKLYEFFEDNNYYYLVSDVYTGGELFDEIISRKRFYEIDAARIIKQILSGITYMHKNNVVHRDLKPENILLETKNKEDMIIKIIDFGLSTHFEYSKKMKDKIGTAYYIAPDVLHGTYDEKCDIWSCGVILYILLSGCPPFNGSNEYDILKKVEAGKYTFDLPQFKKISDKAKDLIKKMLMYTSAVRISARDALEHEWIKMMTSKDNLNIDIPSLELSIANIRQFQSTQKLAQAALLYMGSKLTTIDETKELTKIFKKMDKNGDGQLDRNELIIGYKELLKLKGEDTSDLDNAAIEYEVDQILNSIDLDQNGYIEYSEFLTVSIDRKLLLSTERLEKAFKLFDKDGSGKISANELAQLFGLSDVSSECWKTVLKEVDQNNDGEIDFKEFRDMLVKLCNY

Sequence of L-lactate dehydrogenase (Plasmodium falciparum (isolate CDC / Honduras)) (Q27743 whole entry, looked up): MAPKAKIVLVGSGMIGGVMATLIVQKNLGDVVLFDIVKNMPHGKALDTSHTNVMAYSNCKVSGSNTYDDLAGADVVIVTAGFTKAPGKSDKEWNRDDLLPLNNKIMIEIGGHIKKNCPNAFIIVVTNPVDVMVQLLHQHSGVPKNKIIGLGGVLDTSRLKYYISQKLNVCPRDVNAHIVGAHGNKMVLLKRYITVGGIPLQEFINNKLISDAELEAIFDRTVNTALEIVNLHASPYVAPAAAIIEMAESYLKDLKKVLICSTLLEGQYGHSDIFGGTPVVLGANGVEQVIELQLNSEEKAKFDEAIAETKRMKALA
Sequence of Calcium-dependent protein kinase 1 (Plasmodium falciparum (isolate 3D7)) (P62344 whole entry, looked up): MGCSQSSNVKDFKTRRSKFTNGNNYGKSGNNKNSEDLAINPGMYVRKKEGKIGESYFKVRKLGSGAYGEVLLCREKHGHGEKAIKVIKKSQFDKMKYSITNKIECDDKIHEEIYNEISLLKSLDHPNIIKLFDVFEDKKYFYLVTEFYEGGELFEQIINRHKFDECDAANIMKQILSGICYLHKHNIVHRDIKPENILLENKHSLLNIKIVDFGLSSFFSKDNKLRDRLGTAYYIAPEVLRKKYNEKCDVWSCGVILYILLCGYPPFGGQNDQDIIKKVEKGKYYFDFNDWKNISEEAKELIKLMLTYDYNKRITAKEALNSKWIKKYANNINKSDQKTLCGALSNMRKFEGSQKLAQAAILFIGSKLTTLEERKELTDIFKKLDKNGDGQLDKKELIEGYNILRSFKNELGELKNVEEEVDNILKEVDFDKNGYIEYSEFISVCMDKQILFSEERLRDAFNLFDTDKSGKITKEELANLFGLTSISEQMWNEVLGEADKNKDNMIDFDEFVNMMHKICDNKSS
Sequence of Protein kinase 7 (PK7), Plasmodium falciparum 3D7 (PF3D7_0213400) (Q7YTF7 1-343): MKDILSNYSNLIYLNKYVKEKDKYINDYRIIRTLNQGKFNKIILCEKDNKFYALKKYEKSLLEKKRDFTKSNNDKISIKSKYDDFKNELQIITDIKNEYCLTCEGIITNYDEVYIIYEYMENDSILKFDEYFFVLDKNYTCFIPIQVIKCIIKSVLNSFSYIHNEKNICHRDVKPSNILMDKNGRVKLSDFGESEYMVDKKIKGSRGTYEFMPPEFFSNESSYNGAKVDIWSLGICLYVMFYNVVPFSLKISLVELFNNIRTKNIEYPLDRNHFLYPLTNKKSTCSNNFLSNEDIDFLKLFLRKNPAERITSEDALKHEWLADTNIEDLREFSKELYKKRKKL
Sequence of Plasmodium falciparum protein kinase 6 (PK6, PF3D7_1337100) (Q8IDW1 1-305): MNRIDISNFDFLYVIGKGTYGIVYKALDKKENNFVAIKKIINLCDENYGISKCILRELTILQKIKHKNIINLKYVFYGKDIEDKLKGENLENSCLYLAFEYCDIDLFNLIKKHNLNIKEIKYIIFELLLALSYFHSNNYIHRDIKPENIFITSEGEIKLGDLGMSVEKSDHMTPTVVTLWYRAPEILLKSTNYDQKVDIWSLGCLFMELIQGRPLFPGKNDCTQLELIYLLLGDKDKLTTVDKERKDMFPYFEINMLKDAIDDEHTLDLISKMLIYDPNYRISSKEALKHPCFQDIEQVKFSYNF

Compound	growth inhibition [1]	inhibition [2]	inhibition [3]	growth inhibition [4]	outcome [5]	outcome [6]	outcome [7]	outcome [8]
CCC(C)NC(=O)CN1CN(c2ccccc2)C2(CCN(C(=O)c3ccc(-c4ccccc4)cc3)CC2)C1=O (stereo unspecified)	100% (active)	-1%	-2%	100% (active)	inactive	inactive	inactive	inactive
COc1ccccc1/C=C/C(=O)NC1CCC(CCN2CCc3ccc(-c4cc(C)no4)cc3CC2)CC1 (stereo unspecified)	11%	47%	0%	95% (active)	inactive	inactive	inactive	inactive
O=S(=O)(c1ccccc1)C1CC1	65% (active)	-3%	7%	89% (active)	inactive	inactive	inactive	inactive
O=C(NCc1ccc(Cl)cc1)c1ccc(CN2CCCN(CC3CCCCC3)CC2)cc1	5%	18%	-3%	84% (active)	inactive	inactive	inactive	inactive
CCCCC(O)c1cc(O)c2c(c1)OC(C)(C)CC2C1=CCN(Cc2ccc3ccccc3c2)CC1 (stereo unspecified)	97% (active)	7%	3%	100% (active)	inactive	inactive	inactive	inactive
COc1cc2nc(C)nc(Nc3ccc4c(ccn4Cc4ccccc4)c3)c2cc1OC	99% (active)	2%	-7%	101% (active)	inactive	inactive	inactive	inactive
CC(C)C(=O)n1ncc2c3c(N)nc(N)nc3ccc21	3%	0%	-5%	87% (active)	inactive	inactive	inactive	inactive
Cc1nc2ccc(NC(=O)c3cc(S(=O)(=O)N(C)C)ccc3Cl)cc2s1	77% (active)	20%	-2%	91% (active)	inactive	inactive	inactive	inactive
Cc1cccc2[nH]c(-c3cccc(-c4ccc(NC(=O)CN5CCOCC5)cc4)c3)nc12	12%	59% (active)	4%	94% (active)	inactive	inactive	inactive	inactive
NC(N)=NN=Cc1c2ccccc2c(Cl)c2cc(Cl)ccc12	28%	26%	-3%	97% (active)	inactive	inactive	inactive	inactive
NC1CCCN(Cc2ccc(-c3ccc(-c4nc5ccccc5[nH]4)s3)cc2)C1 (stereo unspecified)	99% (active)	40%	-2%	102% (active)	inactive	inactive	inactive	inactive
CCOCCCNc1ncc(-c2ccsc2)c(-c2nc(C)cs2)n1	83% (active)	0%	1%	89% (active)	inactive	inactive	inactive	inactive
CN1CCC(NC(=O)c2cc(Oc3ccc4c(c3)CCN4C(=O)Nc3cccc(C(F)(F)F)c3)ccn2)CC1	17%	16%	-3%	92% (active)	inactive	inactive	inactive	inactive
CN(C(=O)c1ccc(Br)cc1)c1ccccc1[N+](=O)[O-]	0%	3%	2%	96% (active)	inactive	inactive	inactive	inactive
Cc1ccc(-c2nc(N3CCN(C(=O)c4ccco4)CC3)c3ccccc3n2)cc1	75% (active)	-8%	3%	90% (active)	inactive	inactive	inactive	inactive
Cc1ccnc(NC(=O)c2cc(-c3cccc([N+](=O)[O-])c3)nc3onc(C)c23)c1	44%	5%	-1%	91% (active)	inactive	inactive	inactive	inactive
Cc1cnc(C(=O)Nc2cccc(-c3csc(-c4nc5ccccc5[nH]4)c3)c2)cn1	80% (active)	31%	-1%	98% (active)	inactive	inactive	inactive	inactive
CCN1CCN(c2cc(C)c3cc(NC(=O)c4cccc(OC)c4)ccc3n2)CC1	15%	5%	3%	99% (active)	inactive	inactive	inactive	inactive
COc1cc2nc(NCCc3ccccc3)nc(N(C)Cc3ccccc3)c2cc1OC	58% (active)	31%	-6%	96% (active)	inactive	inactive	inactive	inactive
CN1CCCN(Cc2ccc(-c3ccc(NC(=O)c4ccc(Cl)cc4)cc3)cc2)CC1	67% (active)	58% (active)	3%	96% (active)	inactive	inactive	inactive	inactive
Cc1cc(C(=O)NC2CCN(Cc3ccccc3)CC2)ccc1-c1nc2cc(Cl)c(Cl)cc2[nH]1	32%	7%	0%	96% (active)	inactive	inactive	inactive	inactive

Compound	growth inhibition [1]	inhibition [2]	inhibition [3]	growth inhibition [4]	outcome [5]	outcome [6]	outcome [7]	outcome [8]
CCOc1ccc(-n2nc3c(Cl)nnc(-c4ccccc4)c3c2-c2ccccc2)cc1	99% (active)	0%	9%	96% (active)	inactive	inactive	inactive	inactive
CCNc1nc(OCC(F)(F)F)nc(N(c2ccccc2)c2ccccc2)n1	83% (active)	5%	1%	100% (active)	inactive	inactive	inactive	inactive
CC(=O)Nc1nc(C(=O)Nc2cccc(-c3cccc(-c4nc5c(C)cccc5[nH]4)c3)c2)cs1	94% (active)	28%	-2%	101% (active)	inactive	inactive	inactive	inactive
O=C(/C=C/c1ccc(Cl)cc1)NCCCCCN1CCCC(C(=O)Nc2ccc(Cl)cc2)C1 (stereo unspecified)	6%	24%	8%	94% (active)	inactive	inactive	inactive	inactive
COC(=O)c1cc(C(O)CNC(C)CCc2cccc(F)c2)ccc1O (stereo unspecified)	77% (active)	38%	-2%	94% (active)	inactive	inactive	inactive	inactive
CCC(C)NCC(O)(c1ccc(Cl)cc1)c1ccc(Cl)cc1 (stereo unspecified)	76% (active)	5%	0%	95% (active)	inactive	inactive	inactive	inactive
COc1ccc(CNCc2cccc(-c3ccc(-c4nc5ccc(C(F)(F)F)cc5[nH]4)cc3)c2)cc1	95% (active)	23%	0%	102% (active)	inactive	inactive	inactive	inactive
COc1ccc(CC(C)CON2C(N)=NC(N)=NC2(C)C)cc1 (stereo unspecified)	96% (active)	59% (active)	-9%	94% (active)	inactive	inactive	inactive	inactive
CC(C)CCN=C(N)Nc1ccc(OCCCOc2ccc(NC(N)=NCCC(C)C)cc2)cc1	95% (active)	0%	-3%	100% (active)	inactive	inactive	inactive	inactive
CCN(CC)CCCNCc1ccc(-c2ccc(C(F)(F)F)cc2)cc1	35%	53% (active)	-4%	95% (active)	inactive	inactive	inactive	inactive
Cc1cc2cc(-c3ccc(CN)cc3)ccc2nc1N	8%	18%	4%	92% (active)	inactive	inactive	inactive	inactive
COc1ccc(CCN2CCC(Nc3nc4ccccc4n3CCc3ccc(OC)cc3)CC2)cc1	88% (active)	34%	-1%	101% (active)	inactive	inactive	inactive	inactive
COc1ccc(-c2ccc(NC(=O)c3ccc(C#N)cc3)c(F)c2)cc1CN(C)CCN(C)C	0%	24%	-4%	88% (active)	inactive	inactive	inactive	inactive
O=C(Nc1cc(Cl)cc(Cl)c1)Nc1ccnc2ccccc12	65% (active)	15%	-2%	96% (active)	inactive	inactive	inactive	inactive
CC(C)c1cc(Oc2c(I)cc(CCNCc3ccccc3)cc2I)ccc1O	54% (active)	42%	4%	95% (active)	inactive	inactive	inactive	inactive
CC(C)c1ccc(-c2noc(SCC(=O)N(C)c3ccc(F)cc3)n2)cc1	77% (active)	7%	3%	84% (active)	inactive	inactive	inactive	inactive
COc1ccc(CN2CCCC(N3CC4(OC3=O)c3ccccc3-c3ccccc34)C2)c(O)c1 (stereo unspecified)	34%	14%	7%	92% (active)	inactive	inactive	inactive	inactive
CC1(C)OC[C@]2(C)[C@@H](CC[C@]3(C)C4=CC(=O)CCC4CC[C@@H]23)O1 (stereo partly specified)	95% (active)	-2%	1%	97% (active)	inactive	inactive	inactive	inactive
CCN(CC)S(=O)(=O)c1ccc(CCOCCCCCNCC(O)c2cc(Cl)c(N)c(Cl)c2)s1 (stereo unspecified)	80% (active)	35%	-10%	96% (active)	inactive	inactive	inactive	inactive
CN(C(=O)c1ccccc1)[C@@H]1c2cc(C#N)ccc2OC(C)(C)[C@H]1O	4%	8%	-3%	97% (active)	inactive	inactive	inactive	inactive
N#Cc1cccc(NC(=O)C2=C(CCc3ccc4c(c3)OCO4)NC(=O)NC2c2cccc(C#N)c2)c1 (stereo unspecified)	47%	3%	-1%	96% (active)	inactive	inactive	inactive	inactive
